Screens as filed in PubChem.
EWS-Fli inh: inhibitors of EWS/Fli oncoprotein transcriptional activity; A673 NR0B1-luciferase reporter, viability-normalised; hit rate 0.67% among 350,000; inhibition, % at 12.6 µM;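 active = mean inhibition of at least 50% after viability correction, with every replicate also passing that limit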;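 note: firefly luciferase signal divided by Alamar Blue viability fluorescence both relative to DMSO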
LGR2 inh: blocks bursicon-induced cAMP signaling via Drosophila LGR2; HEK293 LGR2, CRE-luciferase, bursicon-stimulated, 4 h; hit rate 0.35% among 380,000; inhibition, % at 9.99 µM;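 active = drop in luminescence signal, shown as inhibition above about 50% in the replicate tests, limit read from the data, passing the limit was not always enough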;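 note: agonist challenge used bursicon conditioned medium at about half maximal strength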
PAX8 reporter: inhibitors of PAX8 transcriptional activity in RMG-I cells. RMG-I TPO-luciferase reporter, SteadyGlo, 24 h. inhibition, % at 12.6 µM. hit rate 1.2% among 360,000;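 active = mean replicate inhibition at least 60% with every replicate also reaching 60%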;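 note: luciferase light reporting Pax8 driven TPO promoter activity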
KKLEB cytotox: counter-screen for CF NF-kB inhibitors: cytotoxicity | KKLEB CF airway cells viability, ATPlite luminescence, overnight; hits give low values; cells stimulated with P. aeruginosa culture filtrate | activity change (cytotoxicity), % at 5 µM | hit rate 0.36% among 360,000 | AID 602141;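 active = corrected activity change at or below -50% at 5 µM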
Shn3 3UTR inh: inhibitors of Schnurri-3 3'UTR reporter in osteoblasts. Clone20 osteoblast Shn3 3'UTR firefly luciferase, 24 h. hit rate 0.52% among 360,000. AID 588674. inhibition, % at 12.5 µM;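 active = mean inhibition of at least 75% with every replicate also reaching 75%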
CF NFkB block: blocks PAF-induced NF-kB reporter in cystic fibrosis cells; hit rate 0.86% among 360,000; AID 588850; inhibition, % at 5 µM; KKLEB NF-kB-GFP reporter, GFP fluorescence overnight;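 active = at least 50% inhibition at 5 µM, scaled per plate between neutral and stimulator controls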;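 note: PAF is a Pseudomonas aeruginosa culture filtrate used as stimulus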
DNA binding: binds DNA displacing acridine orange; AID 720586; shares compounds with EWS-Fli inh; salmon sperm DNA acridine orange fluorescence polarization; hit rate 2% among 640; AC35, µM (doses to about 68 µM);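 active = fitted curve reaches a 35% signal fall AC35 below twice the sample's top valid tested dose, actives reach about 48 µM in these data; inactive = the rest, including activity in the rising direction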;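 note: lower polarization ratio signals compound binding to DNA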
Hits are given with their value; 0 = inactive; ? = inconclusive; - = not tested or not shown; ! = not confirmed by another sample. Only some compounds are listed: those with a hit (about 2% of all), similar ones and a draw of the others.

SMILES	EWS-Fli inh	LGR2 inh	PAX8 reporter	KKLEB cytotox	Shn3 3UTR inh	CF NFkB block	DNA binding
O=c1[nH]c(=O)n([C@H]2C[C@H](O)[C@@H](CO)O2)cc1F	64.4	0	0	0	0	0	0
C[C@H]1CN([C@@H](C)CO)C(=O)c2cc(N(C)C)ccc2O[C@@H]1CN(C)Cc1ccc(C(=O)Nc2ccccc2N)cc1	65	0	0	-	-	-	0
C[C@H](CO)N1C[C@H](C)[C@@H](CN(C)Cc2ccc(Oc3ccccc3)cc2)Oc2ccc(NS(=O)(=O)c3ccc(Cl)cc3)cc2CC1=O	57	0	101	-	-	-	0
O=C(C[C@H]1CC[C@@H](NC(=O)Cc2ccccn2)[C@@H](CO)O1)NCCc1ccccc1	0	0	-	-	-	-	-
O=C(c1cccc(S(=O)(=O)NCc2ccccc2)c1)N1CCN(c2ccccc2)CC1	51.8	0	0	0	0	0	0
C[C@H](CO)N1C[C@H](C)[C@H](CN(C)S(=O)(=O)c2ccc(Cl)cc2)Oc2c(NC(=O)C3CC3)cccc2C1=O	0	0	-	-	-	-	-
CCCCCNCc1ccc(Cl)cc1	0	0	0	0	0	0	-
C[C@H]1CN([C@@H](C)CO)C(=O)c2cccc(NS(=O)(=O)c3ccc(Cl)cc3)c2O[C@@H]1CN(C)S(=O)(=O)c1ccc(F)cc1	0	0	0	-	-	-	-
COc1cc(/C=C/C(=O)/C=C(O)/C=C/c2ccc(O)c(OC)c2)ccc1O	80.9	0	0	0	0	0	29.8µM
CCCCN=C(NNc1ccc(Br)cc1)C(=O)OCC	78.8	0	0	0	0	0	0
Nc1ccc(Oc2cccc(Oc3ccc(N)cc3)c2)cc1	78	0	0	0	0	0	0
N#C[C@H]1[C@H](c2ccc(-c3cccc(F)c3)cc2)[C@@H](CO)N1C(=O)NC1CCCCC1	0	0	-	-	-	-	-
COc1ccc(C(=O)OCC(=O)Nc2ccc(Cl)c(C(F)(F)F)c2)c(OC)c1OC	73	0	0	0	0	0	0
Cc1ccc(S(=O)(=O)N(C)C[C@@H]2Oc3ccc(NC(=O)CCCCCC(=O)Nc4ccccc4N)cc3CC(=O)N([C@@H](C)CO)C[C@@H]2C)cc1	56	0	0	-	-	-	0
CCN1C[C@@H](C)[C@H](OC)CN(C)C(=O)c2cc(NC(=O)c3ccno3)ccc2OC[C@H]1C	0	0	-	-	-	-	-
COc1ccc(NC(=O)Nc2ccc3c(c2)C(=O)N([C@@H](C)CO)C[C@H](C)[C@H](CN(C)C(=O)NC2CCCCC2)O3)cc1	0	0	0	-	-	-	-
O=C(CCN1CCCCC1)N[C@H]1CC[C@H](CCNS(=O)(=O)c2ccc(Cl)cc2)O[C@@H]1CO	0	0	0	-	-	-	-
COc1ccc(NC(=O)N[C@H]2CC[C@@H](CC(=O)NC3CCCCC3)O[C@@H]2CO)cc1	0	0	0	-	-	-	-
Cc1nc(N)nc(N)c1/C=C/C(C)(C)c1ccc(Cl)cc1	59	0	68	0	0	0	0
O=C1c2ccc3c4c(ccc(c24)C(=O)N1c1cccc(O)c1)C(=O)N(c1cccc(O)c1)C3=O	59.7	0	0	0	-	50.7	0
C[C@@H]1CN([C@H](C)CO)C(=O)c2cc(NC(=O)CCCCCC(=O)Nc3ccccc3N)ccc2O[C@@H]1CN(C)Cc1ccc(Cl)c(Cl)c1	69	0	-	-	-	-	0
O=C(Nc1ccc(Cl)cc1)N[C@@H]1CC[C@H](CCn2cc(Cc3ccccc3)nn2)O[C@@H]1CO	0	0	0	-	-	-	-
COCC(=O)Nc1ccc2c(c1)C(=O)N(C)[C@@H]1CC[C@H](CC(=O)NCc3ccccc3F)O[C@@H]1CO2	0	0	0	-	-	-	-
COc1cc(/C=C/C(=O)CC(=O)/C=C/c2ccc(O)c(OC)c2)ccc1O	72.8	-	0	0	0	0	40.2µM
C=CCn1c(SCC(=O)c2[nH]c(C)c(C(C)=O)c2C)nnc1-c1ccncc1	-	-	-	0	0	0	-
SMILES	EWS-Fli inh	LGR2 inh	PAX8 reporter	KKLEB cytotox	Shn3 3UTR inh	CF NFkB block	DNA binding
Cc1cccc(N2CCN(C3C(=O)Nc4ccccc4-n4nnnc43)CC2)c1C (centres undefined)	54	0	0	-	-	-	0
Cn1c(CCN2CCCCC2)nc2cc(NC(=O)COc3ccc(Cl)cc3)ccc21	0	0	0	0	0	0	-
O=C(NCc1ccccn1)c1ccc(CNS(=O)(=O)c2cccc(Cl)c2)cc1	58.3	0	0	0	0	0	0
CCOc1ccc(OCc2cccc(C(=O)N3CCCCCC3)c2)cc1	?	0	0	0	0	0	-
O=C(c1cccc(S(=O)(=O)NCc2ccccc2)c1)N1CCN(c2ccc(F)cc2)CC1	0	0	0	0	0	0	-
C[C@@H]1CN([C@H](C)CO)C(=O)CCCn2nncc2CO[C@H]1CN(C)Cc1ccc(Oc2ccccc2)cc1	70!	0	116!	0	0	0	0
C[C@H](CO)N1C[C@H](C)[C@H](CN(C)Cc2ccc(C(=O)Nc3ccccc3N)cc2)Oc2ccc(N(C)C)cc2CC1=O	67	0	0	-	-	-	0
Cc1ccc(C(=O)CCS(=O)(=O)c2ccc(F)cc2)cc1	-	0	0	0	0	0	-
CC(=O)Oc1ccc(-c2ccc(C(=O)Nc3cccc(S(=O)(=O)N4CCOCC4)c3)cc2)cc1	59	0	0	0	0	0	0
COc1cc2oc3cc(C#Cc4ccc(N)cc4)ccc3c(=O)c2cc1OC	55	-	0	0	0	0	0
O=C(N/N=C/c1cnc(N2CCCCC2)s1)c1ccc(C(F)(F)F)cc1	53.7	0	73.5	0	0	0	0
CC(=O)N(C)C[C@H]1Oc2cc(-c3cccc(F)c3)ccc2S(=O)(=O)N([C@H](C)CO)C[C@@H]1C	0	0	0	-	-	-	-
C[C@@H]1CN([C@H](C)CO)C(=O)c2cc(NC(=O)Nc3ccc4c(c3)OCO4)ccc2O[C@@H](C)CCCCO[C@H]1CN(C)Cc1ccc(C(=O)O)cc1	0	0	0	-	-	-	-
CC(C)NC(=O)Nc1ccc2c(c1)C(=O)N([C@@H](C)CO)C[C@H](C)[C@@H](CN(C)C(=O)NC(C)C)O2	0	0	0	-	-	-	-
C=CC(COC(C)=O)NS(=O)(=O)c1ccc(Br)cc1 (centres undefined)	0	-	0	-	-	-	-
COc1ccc(-c2cc(C3CCN(c4cc(Cl)nc(N)n4)CC3)[nH]n2)cc1	-	-	-	0	0	0	-
O=C(O)CN1C(=O)/C(=C\c2ccccc2OCc2ccc(Cl)cc2Cl)SC1=S	59.1	0	0	0	0	0	0
N#CC1=C(N)Oc2cc(N)ccc2C1c1cccc(F)c1 (centres undefined)	52.6	0	0	0	0	0	0
CCC(=O)Nc1ccc2c(c1)OC[C@@H](C)N(Cc1ccccc1OC)C[C@@H](C)[C@@H](OC)CN(C)C2=O	0	0	0	-	-	-	-
C[C@@H]1CN([C@@H](C)CO)C(=O)Cc2cc(NC(=O)Nc3ccc(C(F)(F)F)cc3)ccc2O[C@@H]1CN(C)Cc1ccc(C(=O)Nc2ccccc2N)cc1	55	0	-	-	-	-	0
COc1ccc(-c2cn(-c3ccc(OC)cc3)c3[n+]2-c2ccccc2CC3)cc1	74	0	92	0	?	0	0
Cc1ccc(OCCNC(=O)c2cccc(S(=O)(=O)NCc3ccccc3)c2)cc1	56.0	0	0	0	0	0	0
Nc1ccc(Oc2ccccc2-c2ccccc2)cc1	63.4	-	0	0	-	0	0
Cc1ccsc1C(=O)OCC(=O)NCCC1=CCCCC1	65.0	0	0	0	0	0	0
